Assay outcomes: PubChem, National Center for Advancing Translational Sciences (NCATS)
A selection: hits, their analogues and other compounds. The true share with any hit is near 19%.
DT40 TDP1 CPT = growth inhibition of DT40 Tdp1-/-;hTDP1 cells with camptothecin (screen for TDP1 inhibitors); chicken DT40 Tdp1-/-;hTDP1 cells + 20 nM CPT, ATP luminescence, 48 h; actives 12% (n = 420,000); AID 686979; Potency, µM (highest dose often 46.2 µM), for inactives: at the highest dose activity change, negative = growth inhibition, most hits filed as inhibitors; note: potency is the fitted concentration of half-maximal effect; nearly all actives have a fitted effect of over 55% in size
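Chicken DT40 Tdp1-/- cells complemented with human TDP1, 400 cells/well, exposed to compounds plus 20 nM camptothecin for at least 48 h at 37 C; viability read as ATP content by CellTiter-Glo luminescence.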
HT1080NT lethal = kills 2HG-producing HT-1080-NT fibrosarcoma cells; HT-1080-NT fibrosarcoma viability, CellTiter-Glo ATP luminescence, 48 h; Potency, µM (highest dose often 46.1 µM), for the others: at the highest dose activity, negative = less viability, actives largely listed as cytotoxic; actives 1.6% (n = 360,000); AID 686970;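 note: NT is the 2HG producing partner of a matched IDH1 knockdown line; potency is the fitted concentration of half-maximal effect; 0% = DMSO-treated cells and -100% = media-only wells without cells; nearly all actives have a fitted effect of over 55% in size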
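HT-1080-NT; 750 cells/well; 5% FBS RPMI; 48 h compound, 37 degrees C; CellTiter-Glo luminescence; curve fitting and curve-class assignment.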
TDP1 cell noCPT = qHTS for Inhibitors of human tyrosyl-DNA phosphodiesterase 1 (TDP1): qHTS in cells in absence of CPT. AID 686978, 2013. DT40 Tdp1-/- hTDP1 cells, no CPT, ATP luminescence, 48 h. Potency, µM (titrated, usually from 46.2 µM), for the others: at the highest dose activity change, negative = growth inhibition, usual class: inhibitors. actives 15% (n = 420,000); note: potency is the fitted concentration of half-maximal effect; nearly all actives have a fitted effect of over 55% in size
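Growth kinetics read by CellTiter-Glo luminescence after ≥48 hr at 37 °C. Cells: DT40 Tdp1-/- stably carrying human TDP1, 400 per well, compound exposure in the absence of CPT (DMSO vehicle).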
IL-1B inflam inh = inhibitors of inflammasome signaling (IL-1 beta secretion) | activity change, % at 57.5 µM | THP-1 LPS/ATP IL-1B secretion, AlphaLISA, 16 h; stronger effect = lower value | actives 4.7% (n = 360,000) | AID 743279; in the data active = activity change below about -50%; inconclusive = mostly about -30% to -49%
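THP-1 cells pretreated 1 hr with compounds (up to 57.5 uM final), then stimulated with LPS (250 ng/mL final) plus ATP (1.25 mM final); secreted IL-1B measured by AlphaLISA after 16 hr, decreased signal indicating inhibition.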
HT1080 IDH1KD tx = toxicity to HT-1080 IDH1 knockdown cells (counter line) | HT-1080 IDH1 knockdown viability, ATP luminescence, 48 h | Potency, µM (series often up to 46.1 µM), for the others: at the top dose activity, negative = toxicity, hits mostly cytotoxic | AID 686971 | actives 2% (n = 360,000);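 note: potency is the fitted concentration of half-maximal effect; 0% = DMSO wells and -100% = cell-free medium wells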
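In this qHTS, HT-1080 cells depleted of IDH1 are exposed for 48 h at 37 °C to compound titrations. Toxicity is scored from CellTiter-Glo luminescence, with DMSO as full viability and medium alone as none.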
Numbers without * were called inactive; ? = inconclusive; . = not tested or not shown; [ ] = dose if it differs, or a comment. Unless noted, calls come from the whole dose curve; as a rule, active = well fitted curve in the direction sought with a large enough effect; inconclusive = small, poorly fitted or top-dose-only effect, or another doubt; inactive = no such curve, though single readings can be large; an effect the other way counts as inactive or inconclusive. Unless noted, % is set by controls: 0 for no effect and ±100 for the full control effect.

SMILES	DT40 TDP1 CPT	HT1080NT lethal	TDP1 cell noCPT	IL-1B inflam inh	HT1080 IDH1KD tx
COc1cc2c(cc1OC)CN(Cc1cc(=O)n3cc(C)ccc3n1)CC2	-5.5%	-5.1%	?	2.3	-5.6%
CCOCCCNC(=O)c1ccc(-n2c(-c3ccccc3)cc3c2CCCCC3)cc1	-17.5%	.	?	.	.
Cc1cccc(N2CCN(C(=O)CSc3ccsc3[N+](=O)[O-])CC2C)c1 (stereo not drawn)	-1.4%	-5.3%	?	-73.2*	-13.4%
CCOC(=O)Nc1nc(-c2ccccc2)c(C(=O)c2ccc(Cl)cc2)s1	0.731µM*	?	0.92µM*	35.6	0.517µM*
COc1ccc(-c2cc(-c3ccc(C)cc3)nc(SCc3nnc(-c4ccccc4)o3)c2C#N)cc1OC	?	3.7%	-29.5%	10.3	1.1%
O=C(NCCN1CCC(n2c(=O)[nH]c3ccccc32)CC1)c1ccccc1Cl	?	4.8%	?	-22.8	15.8%
Cc1ccc(-n2ncc3c(=O)n(-c4cccc(C)c4)c(=O)[nH]c32)cc1	-9.7%	-5.2%	-7.1%	14.9	-0.6%
O=C(NCC(c1ccco1)N1CCCC1)c1ccccc1Sc1ccc(C(F)(F)F)cc1[N+](=O)[O-] (stereo not drawn)	?	-3.9%	?	-75.5*	-26.3%
Cc1c(O)c(CN2CCCCC2)cc2c1oc(=O)c1ccccc12	?	1.9%	25.9µM*	?	-1.9%
Oc1ccc(N=Nc2ccc3c(c2)OCCO3)c(O)c1	?	-15.7%	?	-12.5	?
CCOC(=O)c1cc(-c2ccccc2)n(CCC(=O)Nc2cc(OCC)ccc2OCC)c1C	16.4µM*	.	?	.	.
O=C(NC(=S)Nc1ccc(CN2CCCCC2)cc1)c1cccc(OCc2ccccc2)c1	9.2µM*	?	11.6µM*	0.0	20.6µM*
COc1ccc(Cn2c(C(=O)O)c(CNCCc3cccs3)c3ccc(C)cc32)cc1	?	.	23.1µM*	.	.
Cc1ccc2oc(C(=O)NCC(c3ccco3)N3CCCC3)c(C)c2c1 (stereo not drawn)	29.1µM*	?	?	-21.9	?
CN(C)S(=O)(=O)c1ccc(C(=O)NCCSc2c(-c3ccc(Br)cc3)[nH]c3ccccc23)cc1	4.11µM*	.	2.31µM*	.	.
CCOC(=O)c1sc2ccc(S(=O)(=O)N3CC(C)CC(C)C3)cc2c1N (stereo not drawn)	?	-9.6%	13µM*	18.2	4.9%
N#C/C(=C1/SC[C@@H](c2ccc(Cl)cc2Cl)S1)n1ccnc1	4.73µM*	.	5.96µM*	.	.
N#CC1(Nc2ccc(S(N)(=O)=O)cc2)CCCC1	?	?	?	1.8	?
COc1ccc(OCc2cccc(C(=O)O)c2)cc1	?	?	?	0.7	?
CC(=O)O[C@@H]1CC2C(C)(C)C(=O)C=C[C@]2(C)C2CC[C@]3(C)C(=CC[C@H]3C3CO[C@@H](C(C)(C)O)[C@H](O)C3)[C@@]21C (stereo partly drawn)	?	.	-7.8%[9.04 µM]	.	.
COC(=O)c1cc2ccccn2c2c(C(=O)OC)c(C(=O)OC)cc1-2	-27.9%	4.8%	?	-15.0	4.0%
O=C(NCCSc1ccc(Cl)cc1)c1ccco1	-2.3%	12.3%	-12.5%	0.0	9.9%
COc1ccc(C2c3c(oc4ccccc4c3=O)C(=O)N2Cc2ccncc2)cc1OC (stereo not drawn)	-3.8%	-2.2%	-13.0%	37.8	1.6%
O=c1[nH]cc(NCCNc2ncc(C(F)(F)F)cc2Cl)c(=O)[nH]1	-1.5%	-0.8%	5.9%	-10.9	1.2%
CCCOc1ccc(-c2c(C(=O)N/N=C/C3CCCCC3)nnn2-c2nonc2N)cc1	25.9µM*	1.9%	11.6µM*	7.9	-0.3%
SMILES	DT40 TDP1 CPT	HT1080NT lethal	TDP1 cell noCPT	IL-1B inflam inh	HT1080 IDH1KD tx
CCOC(=O)c1ccc(NC(=O)Cn2cc3c(n2)CCC(C)C3)cc1 (stereo not drawn)	-1.3%	5.5%	-8.7%	27.6	-3.7%
CC(=O)[C@@]1(O)CC[C@H]2[C@@H]3C[C@H](C)C4=CC(=O)C=C[C@]4(C)[C@@]3(F)[C@@H](O)C[C@@]21C	?	16.9%	-7.1%	-79.2*	?
Fc1ccccc1C1c2[nH]c3ccccc3c2CCN1Cc1ccoc1 (stereo not drawn)	?	-23.0%	?	-9.3	?
O=C(NCc1ccccc1Cl)c1ccc(Cn2c(=O)c3cccn3c3cccnc32)cc1	-1.7%	.	-12.4%	.	.
O=C(Cn1nnc(-c2ccccc2Cl)n1)NCc1ccc2c(c1)OCO2	-18.3%	-6.8%	5.1%	-0.3	-4.7%[9.24 µM]
Cc1cc(Cn2nnnc2-c2ccncc2)cc(C)c1O	-12.7%	-8.3%	-8.6%	48.4	12.4%
N#CCC(=O)N/N=C/c1cc(Br)ccc1OCc1cccc2ccccc12	?	-3.0%	?	-14.8	-2.1%
CC(C)(C)OC(=O)N(CCc1ccccc1)Cc1ccccc1OCc1ccc(NC(=O)C2CCC2)cc1	?	-14.0%	?	-9.7	-23.6%
COc1cc(CCCN2C(=O)C(=O)NC[C@@H]2Cc2ccc(O)cc2)cc(OC)c1OC	3.6%	17.2%	0.3%	-6.9	25.1%
Cc1ccc(C(=O)Nc2cccc(C(F)(F)F)c2)cc1Nc1ncnc2nc[nH]c12	25.9µM*	-3.5%	20.6µM*	-19.4	-2.4%
COc1ccc(/C=C/c2cc[n+](C(=O)Cc3ccccc3)cc2)cc1	3.26µM*	?	2.31µM*	-107.5*	?
COc1ccc(-c2nc(-c3ccccc3)c(-c3cc([N+](=O)[O-])ccc3C)[nH]2)cc1OC	23.1µM*	-17.9%	18.4µM*	-6.1	-8.9%
O=C(CNC(=O)c1ccc2c(c1)OCCO2)N/N=C/c1ccc(O)cc1O	?	-19.5%	18.4µM*	9.5	?
O=C(COc1ccc(Br)cc1)c1ccc2c(c1)CCCC2	?	-1.6%	23.1µM*	-27.4	8.1%
CC1CN(C(=O)COC(=O)c2ccc(N(C)C)cc2)CC(C)O1 (stereo not drawn)	3.4%	5.6%	2.7%	10.2	6.7%
COc1cccc(CNC(=O)C(NS(=O)(=O)c2cccs2)C(C)C)c1 (stereo not drawn)	-9.4%	.	-16.9%	.	.
CC(c1nnnn1C(C)(C)C)N(Cc1cccnc1)Cc1ccccc1Cl (stereo not drawn)	?	-11.1%	?	?	-11.1%
O=C(Nc1ccc(N2CCOCC2)c(S(=O)(=O)Nc2ccc(Cl)cc2)c1)c1cnccn1	16.4µM*	15.1%	18.4µM*	-17.4	-19.6%
CCOc1ccc(C(=O)/C=C/c2cn(CC(O)CN3CCc4ccccc43)c3ccccc23)cc1 (stereo not drawn)	7.31µM*	.	8.2µM*	.	.
COC(=O)[C@@]12CCCCN1[C@H](c1ccc(SC3CCCCC3)c(OC)c1)[C@@H]1C(=O)N(C)C(=O)[C@@H]12	?	-21.5%	?	-24.8	?
Cc1cc(Cl)ccc1NC(=S)NCc1cccs1	-4.5%	18.4µM*	?	0.0	?
Cc1cccc(C(=O)NCC(=O)NCC(c2ccco2)N2CCCCC2)c1 (stereo not drawn)	-8.9%	-12.4%	-0.9%	1.1	-6.3%
CC(=O)Nc1ccc(N(CC(=O)NC2CCCCC2)C(=O)Cn2nnc(-c3ccccc3)n2)cc1	4.4%	6.8%	5.1%	5.7	4.3%
CCc1ccc(CNC(=O)c2ccc3c(c2)c(C)c(C)n3Cc2ccccc2)cc1	18.4µM*	.	?	.	.
COc1ccc(/C=N/NC(=O)c2ccn[nH]2)cc1CN1CCOCC1	-0.5%	10.8%	-22.1%	16.0	5.1%
